Assay results from PubChem BioAssay AID651744 (Broad Institute, 2012).
In all, about 5,600 compounds went through this assay and about 3,100 (55%) were called active. About 3% were inconclusive and are not listed. The set was probably picked from earlier hits. The list is a sample of the results. Unmarked numbers belong to inactive results.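 The calls were made as follows: active = mean loss of cell viability signal at or above a set limit, and enough replicates individually reaching it; inconclusive = meets only the mean limit or only the replicate share; inactive = meets neither condition.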

Test: NIH/3T3 fibroblast cytotoxicity, confirmation, cytotoxicity control, cell-based, cherry-pick, single point, set 2 (AID 651744);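 also: 0% = median of neutral control wells and 100% = median of positive control wells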
Conditions: NIH/3T3 viability, CellTiter-Glo ATP luminescence, 90 h; at 24.9 µM; stronger effect = higher value

SMILES	inhibition
O=C(Cc1ccccn1)N1CCCCN2[C@@H](CO)[C@@H](c3ccc(C#Cc4ccccc4)cc3)[C@@H]2C1	103% (active)
COc1ccc(C#Cc2ccc([C@H]3[C@H](CO)N4CCCCN(C(=O)Cc5ccccc5)C[C@@H]34)cc2)cc1	106% (active)
COc1ccc(-c2ccc([C@H]3[C@H](CO)N4CCCCN(C(=O)Cc5ccncc5)C[C@@H]34)cc2)cc1	18.4%
O=C(Cc1cccnc1)N1CCCCN2[C@@H](CO)[C@H](c3ccc(C#CC4CCCC4)cc3)[C@@H]2C1	105% (active)
C/C=C/c1ccc([C@H]2[C@H](CO)N3CCCCN(C(=O)Cc4ccncc4)C[C@@H]23)cc1	3.85%
